The target in assay [1] is Ubiquitin carboxyl-terminal hydrolase 2 (Homo sapiens) (UniProt O75604). Description: qHTS Validation Assay for Inhibitors of Ubiquitin-specific Protease USP2a Using CHOP2 as the Reporter (AID 463106). Further: potency means the concentration at half of the fitted maximal effect. Put shortly: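 USP2 core (10 nM final) was preincubated with compound 30 min at RT in pH 8.0 Tris/CaCl2/beta-ME/CHAPS buffer. Ub-CHOP2 and reporter substrate (25 nM final each) were then added, with fluorescence (Ex 485/Em 531) read after 60 min. Data were normalized to NEM full inhibition and fitted to concentration-response curves.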

The target of assay [2] is DNA polymerase III PolC-type (Bacillus subtilis (strain 168)) (UniProt P13267). Description: qHTS Validation Assay for the Inhibitors of DNA Replication in Gram-Positive Bacteria (AID 485295). Further: potency means the concentration at half of the fitted maximal effect. In short, it runs like this: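 Primed replication of single-stranded M13Gori by a four-protein B. subtilis holoenzyme is measured at room temperature. Double-stranded product is quantified by PicoGreen fluorescence after an EDTA stop; inhibition is scaled between DMSO and EDTA controls.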
Background: qHTS replaces the single test concentration by a dilution series.

Assay [3] can be described thus: qHTS Validation Assay to Find Inhibitors of Chronic Active B-Cell Receptor Signaling (AID 485345; active means well fitted curve in the direction sought with a large enough effect in the main read-out, with a control signal flat, not every such curve was filed as active). Put shortly:
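TMD8 ABC-DLBCL cells stably carrying doxycycline-inducible IkappaBalpha–green luciferase fusion plus unfused red luciferase; compounds 46 uM to 3 nM, 4 h at 37C with doxycycline. Corrected green/red luminescence ratio normalized to 10 uM MG-132 and basal cell wells; curves fitted.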

Assay [4] deals with Beta-2 adrenergic receptor (Homo sapiens) (UniProt P07550). The experiment in a line: qHTS validation assay of beta-arrestin-biased ligands of beta2-adrenergic receptor (AID 485366). Put shortly: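 Luminescence from a tTA-responsive luciferase, induced when recombinant beta-arrestin is recruited to recombinant beta2-AR, served as the agonism signal. Cells were exposed to compound for 18 hr at 37 degrees C; titrations spanned up to 46 microM.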

Assay [5] deals with ATP-dependent 6-phosphofructokinase (Trypanosoma brucei brucei) (UniProt O15648). The experiment in a line: qHTS Validation Assay to Find Inhibitors of T. brucei phosphofructokinase (AID 485368). Further: potency means the concentration at half of the fitted maximal effect. Put shortly:
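Activity was normalized between 1x (1.25 nM) PFK wells as no inhibition and enzyme-free wells as full inhibition, from luminescence after ADP-Glo detection of ADP made from 0.5 mM F6P and 0.1 mM ATP over 45 min.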

Assay [6] in a line: Quantitative high throughput screen for delayed death inhibitors of the malarial parasite plastid, 96 hour incubation (AID 488745). Further: nearly all actives have a fitted effect of over 70% in size. Further: potency means the concentration at half of the fitted maximal effect. In short, it runs like this:
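Luciferase-expressing P. falciparum in erythrocytes (2% hematocrit, 0.1% parasitemia) incubated with compound for 96 h at 37 C, 5% CO2, in RPMI 1640 with 0.5% Albumax. Growth inhibition read as decreased luminescence.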

Assay [7] has as its target Thioredoxin reductase 1, cytoplasmic (Rattus norvegicus) (UniProt O89049). Description: qHTS Assay for Substrates of Mammalian Selenoprotein Thioredoxin Reductase 1 (TrxR1) (AID 488772).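 Further: NADPH fluorescence in the first read after selenite addition and not the 8 min delta; series mostly up to about 57 µM; a drop in NADPH fluorescence below the no-compound background marks a TrxR1 substrate.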 Put shortly: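 Quantitative HTS in Tris-HCl buffer at pH 7.5 with EDTA and Tween-20, using rat TrxR1, 400 uM NADPH and 400 uM selenite (final). A fall in initial NADPH fluorescence relative to background marked substrate behaviour.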

Assay [8] has the same target. Description: qHTS Assay for Inhibitors of Mammalian Selenoprotein Thioredoxin Reductase 1 (TrxR1) (AID 488773). Further: nearly all actives have a fitted effect of over 40% in size. Further: potency means the concentration at half of the fitted maximal effect. Particulars: Potency: inhibition. Put shortly:
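Steps: enzyme (90 nM) plus NADPH (400 uM final), 5 min at ~22 deg C; compound added, 15 min; selenite (400 uM final) added; fluorescence followed for 8 min. Concentration-response curves derived from the normalized delta values.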

The target in assay [9] is M-phase phosphoprotein 8 (Homo sapiens) (UniProt Q99549). The experiment in a line: qHTS Validation Assay for Inhibitors for MPP8 Chromodomain Interactions with Methylated Histone Tails (AID 488949). Further: nearly all actives have a fitted effect of over 55% in size. Further: potency means the concentration at half of the fitted maximal effect. Put shortly: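 Disruption of the preformed MPP8–trimethyl-H3K9 peptide complex (both 50 nM, 30 min, RT) is measured after 30 min compound exposure, using AlphaScreen proximity beads; aurintricarboxylic acid titration serves as plate control.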

Assay [10] addresses Chromobox protein homolog 1 (Homo sapiens) (UniProt P83916). The experiment in a line: qHTS Validation Assay for Inhibitors of HP1-beta Chromodomain Interactions with Methylated Histone Tails (AID 488953). Further: nearly all actives have a fitted effect of over 50% in size. Further: potency means the concentration at half of the fitted maximal effect. In short, it runs like this: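 HP1-beta (50 nM) preformed 30 min with biotinylated H3(1-18)K9me3 peptide (50 nM) in PBS pH 7.4, 0.01% Tween-20. Compounds added for 30 min at room temperature. Complex disruption read by AlphaScreen with streptavidin donor/nickel chelate acceptor beads (10 ug/mL each).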

Assay [11] deals with Methanococcus maripaludis chaperonin (MmCpn) (UniProt Q6LX38). Description: High-Throughput Screening for Modulators of Cytosolic Chaperonin Activity: MmCpn Primary Screen (AID 488978).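 Further: 50 nM MmCpn enzyme hydrolysing 30 µM ATP at 37 °C.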 Put shortly:
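Measures ATPase turnover of the M. maripaludis chaperonin (50 nM final) against 30 uM ATP over 10 min at 37C, with compound added 5 min beforehand at room temperature. ADP is quantified by HTRF immunodetection.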

The target of assay [12] is Transient receptor potential cation channel subfamily V member 1 (Homo sapiens) (UniProt Q8NER1). Description: HTS Assay for Compounds that Act as Enhancers of the Vanilloid Receptor 1 (AID 488979). Put shortly:
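TRPV1 cells loaded with Fluo-8 calcium dye; compound added and Ca2+ signal (ex 480/em 520 nm) followed 3 min, then capsaicin at EC20 added and read 2 more min to detect enhancement.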

For assay [13], the target named is Thyrotropin receptor (Homo sapiens) (UniProt P16473). Description: qHTS Assay for Antagonists of the Thyroid Stimulating Hormone Receptor (AID 488980). Further: series mostly up to about 58 µM. Put shortly:
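Cells expressing human TSHR (HEK293) are dispensed in HBSS/HEPES containing 70 uM RO 20-1724, compound is added, then TSH at EC80 (4 nM final). Antibody in lysis buffer follows, 30 minutes at room temperature before HTRF detection.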

For assay [14], the target named is D(1A) dopamine receptor (Homo sapiens) (UniProt P21728). Description: HTS Assay for Allosteric Agonists of the Human D1 Dopamine Receptor: Primary Screen for Agonists (AID 488981). Put shortly: (§1)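 Tetracycline-induced HEK293 Trex D1 cells with forced coupling to calcium, loaded with no-wash calcium dye; kinetic fluorescence read 180 s after compound addition for agonism, then a further 180 s after an EC20 dopamine challenge for potentiation.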

Assay [15] shares this target. The experiment in a line: HTS Assay for Allosteric Agonists of the Human D1 Dopamine Receptor: Primary Screen for Potentiators (AID 488982). Put shortly: as §1
Assay [16] shares this target. The experiment in a line: HTS Assay for Allosteric Agonists of the Human D1 Dopamine Receptor: Primary Screen for Antagonists (AID 488983).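 Further: calcium flux response to an EC80 dopamine challenge measured with no-wash dye; nearly all actives have a fitted effect of over 65% in size.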 Put shortly: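 Tetracycline-induced HEK293 T-REx D1 line, force-coupled to calcium flux, read with no-wash calcium dye. Compound added after 10 s baseline, read 180 s for agonism, then EC80 dopamine added and read a further 180 s.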

Assay [17] has as its target Tumor susceptibility gene 101 protein (Homo sapiens) (UniProt Q99816). Description: qHTS Validation Assay for Iinhibitors of HIV-1 Budding by Blocking the Interaction of PTAP/TSG101 (AID 485342; calls by dose curve). Put shortly:
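Fluorescence anisotropy measured PTAP-Tsg101 interaction. Final concentrations were 10 uM protein domain and 50 nM labeled peptide, equilibrated 20 min at room temperature.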

The target in assay [18] is Flap endonuclease 1 (Homo sapiens) (UniProt P39748). Description: qHTS Validation Assay for the Inhibitors of Human Flap endonuclease 1 (FEN1) (AID 488816). Further: potency means the concentration at half of the fitted maximal effect. In short, it runs like this: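 Human FEN1 (10 nM) preincubated 15 min at room temperature with compounds, then flap DNA substrate added at 50 nM final. Fluorescence read at 0 and 15 min; concentration-response fitted with four-parameter Hill equation.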

Assay [19] can be described thus: Quantitative high throughput screen for delayed death inhibitors of the malarial parasite plastid, 48 hour incubation (AID 488752). Further: nearly all actives have a fitted effect of over 65% in size. Further: potency means the concentration at half of the fitted maximal effect. Put shortly:
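Erythrocytes infected with firefly luciferase-expressing P. falciparum (2% hematocrit, 0.1% parasitemia) cultured with compound for 48 h at 37 C, 5% CO2, in RPMI 1640/0.5% Albumax. Growth inhibition read as loss of luminescence.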

The target in assay [20] is Tyrosyl-DNA phosphodiesterase 1 (Homo sapiens) (UniProt Q9NUW8). Description: Confirmation Assay for Inhibitors of Tyrosyl-DNA Phosphodiesterase (TDP1) (AID 489007). Further: potency means the concentration at half of the fitted maximal effect; nearly all actives have a fitted effect of over 40% in size. The note with it: recombinant human TDP1 enzymatic activity, dose-response. Put shortly:
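Recombinant human Tdp1 (1 nM final), expressed in E. coli, preincubated 15 min with compound. Then 15 nM 5'-biotin/3'-phosphotyrosine-FITC DNA substrate added for 5 min at room temperature. AlphaScreen beads (10 ug/ml) added for 10 min; cleavage gives signal loss.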

Each structure is given as a SMILES string. Where “and” joins values, the source holds several entries; their conditions need not be identical. Equal entries are not always repeated. Inconclusive results are not listed. Calls of active or inactive are those of the source. Unless noted, the call rests on the fitted dose curve; in most records, active means well fitted curve in the direction sought with a large enough effect; inconclusive means small, poorly fitted or top-dose-only effect, or another doubt; inactive means no such curve, though single readings can be large; an effect the other way counts as inactive or inconclusive.

Chain of DNA polymerase III PolC-type (Bacillus subtilis (strain 168)) (P13267 whole entry, looked up): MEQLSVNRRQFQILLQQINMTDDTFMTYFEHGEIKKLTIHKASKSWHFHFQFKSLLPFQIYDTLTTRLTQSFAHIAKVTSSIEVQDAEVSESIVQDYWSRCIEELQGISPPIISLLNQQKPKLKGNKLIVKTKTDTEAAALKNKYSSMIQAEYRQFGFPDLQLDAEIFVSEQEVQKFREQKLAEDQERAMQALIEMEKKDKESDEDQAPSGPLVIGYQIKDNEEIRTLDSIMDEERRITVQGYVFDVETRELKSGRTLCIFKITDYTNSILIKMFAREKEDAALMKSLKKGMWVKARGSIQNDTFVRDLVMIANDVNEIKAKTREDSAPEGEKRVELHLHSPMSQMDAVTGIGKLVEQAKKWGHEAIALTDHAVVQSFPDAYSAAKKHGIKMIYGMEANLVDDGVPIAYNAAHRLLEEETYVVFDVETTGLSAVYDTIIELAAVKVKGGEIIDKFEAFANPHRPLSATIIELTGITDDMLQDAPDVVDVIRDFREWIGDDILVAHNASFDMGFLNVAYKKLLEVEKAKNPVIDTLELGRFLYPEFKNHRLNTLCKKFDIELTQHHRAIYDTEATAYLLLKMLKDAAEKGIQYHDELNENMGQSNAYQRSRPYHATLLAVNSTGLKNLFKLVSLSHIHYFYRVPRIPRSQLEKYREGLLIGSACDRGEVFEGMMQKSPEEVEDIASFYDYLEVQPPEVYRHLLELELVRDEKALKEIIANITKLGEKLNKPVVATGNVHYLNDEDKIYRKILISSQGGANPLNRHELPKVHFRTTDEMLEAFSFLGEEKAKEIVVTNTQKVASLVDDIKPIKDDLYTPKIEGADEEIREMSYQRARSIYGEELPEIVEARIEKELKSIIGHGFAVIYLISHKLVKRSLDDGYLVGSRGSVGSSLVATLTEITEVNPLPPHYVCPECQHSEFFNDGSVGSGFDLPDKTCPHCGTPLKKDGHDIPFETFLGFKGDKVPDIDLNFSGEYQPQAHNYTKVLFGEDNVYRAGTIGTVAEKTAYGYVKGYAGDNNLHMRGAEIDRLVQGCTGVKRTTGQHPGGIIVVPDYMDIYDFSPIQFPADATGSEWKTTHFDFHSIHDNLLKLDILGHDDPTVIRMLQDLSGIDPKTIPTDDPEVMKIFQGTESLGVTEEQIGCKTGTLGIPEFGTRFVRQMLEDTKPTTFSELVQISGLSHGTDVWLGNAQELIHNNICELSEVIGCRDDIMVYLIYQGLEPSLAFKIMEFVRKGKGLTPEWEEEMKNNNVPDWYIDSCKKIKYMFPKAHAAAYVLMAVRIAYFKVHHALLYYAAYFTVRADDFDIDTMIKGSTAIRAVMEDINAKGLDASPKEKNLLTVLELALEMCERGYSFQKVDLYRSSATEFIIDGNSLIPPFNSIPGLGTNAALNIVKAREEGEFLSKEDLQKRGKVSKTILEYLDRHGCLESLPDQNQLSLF
Chain of Thyrotropin receptor (Homo sapiens) (P16473 whole entry, looked up): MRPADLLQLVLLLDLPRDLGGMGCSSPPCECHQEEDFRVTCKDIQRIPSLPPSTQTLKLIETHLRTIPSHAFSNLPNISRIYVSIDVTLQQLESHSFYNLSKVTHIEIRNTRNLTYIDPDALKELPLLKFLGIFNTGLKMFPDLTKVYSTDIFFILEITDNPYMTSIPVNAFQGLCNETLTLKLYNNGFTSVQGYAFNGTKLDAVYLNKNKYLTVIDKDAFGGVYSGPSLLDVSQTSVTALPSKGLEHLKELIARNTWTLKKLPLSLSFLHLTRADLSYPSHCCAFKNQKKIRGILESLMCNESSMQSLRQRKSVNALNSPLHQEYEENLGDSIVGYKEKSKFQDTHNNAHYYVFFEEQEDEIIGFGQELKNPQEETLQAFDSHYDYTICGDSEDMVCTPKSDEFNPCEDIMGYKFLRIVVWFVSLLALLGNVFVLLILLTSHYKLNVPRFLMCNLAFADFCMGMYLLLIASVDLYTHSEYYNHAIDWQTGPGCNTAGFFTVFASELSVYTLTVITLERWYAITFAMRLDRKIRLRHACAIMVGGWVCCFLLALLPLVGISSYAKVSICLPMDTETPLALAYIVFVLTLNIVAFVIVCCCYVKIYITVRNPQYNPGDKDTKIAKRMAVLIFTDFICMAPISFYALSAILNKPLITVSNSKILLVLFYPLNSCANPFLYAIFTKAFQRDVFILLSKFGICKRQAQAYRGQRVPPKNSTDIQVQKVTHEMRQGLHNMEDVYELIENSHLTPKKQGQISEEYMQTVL
Chain of Flap endonuclease 1 (Homo sapiens) (P39748 whole entry, looked up): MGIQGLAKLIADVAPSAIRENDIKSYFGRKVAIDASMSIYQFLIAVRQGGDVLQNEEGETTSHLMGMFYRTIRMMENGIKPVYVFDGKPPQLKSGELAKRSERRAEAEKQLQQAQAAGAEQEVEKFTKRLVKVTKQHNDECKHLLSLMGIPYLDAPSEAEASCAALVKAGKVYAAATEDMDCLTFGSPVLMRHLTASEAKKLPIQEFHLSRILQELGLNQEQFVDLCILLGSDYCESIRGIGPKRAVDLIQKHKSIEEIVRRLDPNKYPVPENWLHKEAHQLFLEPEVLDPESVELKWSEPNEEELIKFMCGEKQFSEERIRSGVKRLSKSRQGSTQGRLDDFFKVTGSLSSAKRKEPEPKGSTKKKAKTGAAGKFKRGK
Chain of M-phase phosphoprotein 8 (Homo sapiens) (Q99549 whole entry, looked up): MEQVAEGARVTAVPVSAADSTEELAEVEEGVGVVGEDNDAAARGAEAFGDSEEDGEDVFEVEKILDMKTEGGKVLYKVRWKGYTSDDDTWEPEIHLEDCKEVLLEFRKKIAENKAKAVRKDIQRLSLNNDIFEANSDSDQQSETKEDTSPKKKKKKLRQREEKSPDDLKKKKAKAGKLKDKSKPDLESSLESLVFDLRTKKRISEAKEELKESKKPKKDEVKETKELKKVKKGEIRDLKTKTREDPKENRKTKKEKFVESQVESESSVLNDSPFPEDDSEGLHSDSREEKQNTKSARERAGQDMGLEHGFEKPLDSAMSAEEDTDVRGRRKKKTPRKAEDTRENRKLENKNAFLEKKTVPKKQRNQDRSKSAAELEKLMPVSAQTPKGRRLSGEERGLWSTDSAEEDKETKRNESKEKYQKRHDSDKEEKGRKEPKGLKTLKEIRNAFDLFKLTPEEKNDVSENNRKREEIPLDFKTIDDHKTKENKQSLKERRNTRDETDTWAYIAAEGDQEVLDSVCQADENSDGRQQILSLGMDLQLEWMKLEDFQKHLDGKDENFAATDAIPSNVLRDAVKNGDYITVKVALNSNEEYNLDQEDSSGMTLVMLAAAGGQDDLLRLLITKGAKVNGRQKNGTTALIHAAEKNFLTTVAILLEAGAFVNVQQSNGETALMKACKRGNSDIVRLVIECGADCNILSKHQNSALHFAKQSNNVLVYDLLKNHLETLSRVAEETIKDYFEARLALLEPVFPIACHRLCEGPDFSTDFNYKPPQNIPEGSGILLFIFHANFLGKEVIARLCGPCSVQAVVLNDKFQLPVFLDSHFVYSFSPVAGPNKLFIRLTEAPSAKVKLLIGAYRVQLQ
Chain of Chromobox protein homolog 1 (Homo sapiens) (P83916 whole entry, looked up): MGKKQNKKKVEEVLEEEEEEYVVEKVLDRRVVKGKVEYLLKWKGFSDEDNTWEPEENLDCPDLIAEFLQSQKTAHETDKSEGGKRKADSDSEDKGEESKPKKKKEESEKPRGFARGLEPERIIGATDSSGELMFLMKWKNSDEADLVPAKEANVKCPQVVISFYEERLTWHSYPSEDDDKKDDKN
Chain of Methanococcus maripaludis chaperonin (MmCpn) (Q6LX38 1-543): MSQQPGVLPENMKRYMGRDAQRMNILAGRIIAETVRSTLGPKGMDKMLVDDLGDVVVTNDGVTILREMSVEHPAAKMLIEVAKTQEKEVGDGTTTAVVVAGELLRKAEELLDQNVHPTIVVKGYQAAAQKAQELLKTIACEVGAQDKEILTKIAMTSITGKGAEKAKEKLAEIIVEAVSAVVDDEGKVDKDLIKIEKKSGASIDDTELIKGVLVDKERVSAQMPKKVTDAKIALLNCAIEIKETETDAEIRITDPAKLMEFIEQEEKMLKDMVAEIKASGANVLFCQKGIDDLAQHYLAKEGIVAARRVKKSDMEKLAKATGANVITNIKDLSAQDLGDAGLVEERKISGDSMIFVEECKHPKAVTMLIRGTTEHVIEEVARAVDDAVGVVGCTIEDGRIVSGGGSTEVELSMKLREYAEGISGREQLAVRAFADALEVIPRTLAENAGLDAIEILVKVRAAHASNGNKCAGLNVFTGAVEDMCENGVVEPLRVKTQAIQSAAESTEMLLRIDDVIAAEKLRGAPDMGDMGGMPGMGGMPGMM
Chain of ATP-dependent 6-phosphofructokinase (Trypanosoma brucei brucei) (O15648 whole entry, looked up): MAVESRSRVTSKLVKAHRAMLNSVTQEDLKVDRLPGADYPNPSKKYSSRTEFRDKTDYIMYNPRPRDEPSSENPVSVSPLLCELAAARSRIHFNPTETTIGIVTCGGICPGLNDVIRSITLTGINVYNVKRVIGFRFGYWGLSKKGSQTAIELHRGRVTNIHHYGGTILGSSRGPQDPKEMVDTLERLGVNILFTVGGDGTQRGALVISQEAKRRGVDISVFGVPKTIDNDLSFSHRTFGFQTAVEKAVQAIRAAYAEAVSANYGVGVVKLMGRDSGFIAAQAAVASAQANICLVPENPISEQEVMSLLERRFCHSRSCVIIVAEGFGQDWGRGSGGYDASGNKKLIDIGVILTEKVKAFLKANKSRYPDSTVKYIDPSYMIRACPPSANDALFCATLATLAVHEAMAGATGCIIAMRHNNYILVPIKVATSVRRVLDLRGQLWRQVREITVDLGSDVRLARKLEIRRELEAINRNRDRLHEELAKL
Chain of Tumor susceptibility gene 101 protein (Homo sapiens) (Q99816 whole entry, looked up, the tested form may be a part): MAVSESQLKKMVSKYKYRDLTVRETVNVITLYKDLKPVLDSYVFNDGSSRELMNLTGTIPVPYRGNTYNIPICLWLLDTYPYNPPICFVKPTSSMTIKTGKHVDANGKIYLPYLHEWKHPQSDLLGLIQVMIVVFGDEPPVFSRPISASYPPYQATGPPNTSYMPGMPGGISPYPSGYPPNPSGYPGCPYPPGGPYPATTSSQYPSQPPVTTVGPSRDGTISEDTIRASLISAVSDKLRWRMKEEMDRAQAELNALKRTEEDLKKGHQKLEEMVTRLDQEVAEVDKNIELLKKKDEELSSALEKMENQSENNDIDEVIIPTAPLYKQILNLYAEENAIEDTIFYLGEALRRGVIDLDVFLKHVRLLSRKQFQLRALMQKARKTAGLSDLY

Consider `CC1COc2c(N3CCN(C)CC3)c(F)cc3c(=O)c(C(=O)O)cn1c23` (configuration not stated), for which the Potency result in assay [1], in assay [2], in assay [3], in [5], in [6] and in assay [8] was “inactive” in each case. The Potency entry in [9], in assay [10], in [14], in assay [15] and in [16] was “inactive” each time. Further, the molecule was classed as inactive in assay [4], in [7], in assay [11], in assay [12] and in [13].

As for `OCCN1CCN(CCCN2c3ccccc3Sc3ccc(C(F)(F)F)cc32)CC1`, the Potency result in assay [1], in assay [2], in assay [8], in [18] and in assay [14] was “inactive” throughout. Further, the call in [17], in assay [4], in [7], in [11] and in assay [13] was inactive.

For the molecule `CNCCCC12CCC(c3ccccc31)c1ccccc12`, the Potency result in assay [1], in [2], in [5], in assay [18], in assay [9] and in assay [10] was “inactive” throughout. In addition, in assay [15], the Potency entry was “inactive”. Further, the molecule was called inactive in [17], in [4], in assay [7], in assay [11] and in assay [13].

Turning to `Cc1ccc(C(=O)Nc2ccc(S(=O)(=O)O)c3cc(S(=O)(=O)O)cc(S(=O)(=O)O)c23)cc1NC(=O)c1cccc(NC(=O)Nc2cccc(C(=O)Nc3cc(C(=O)Nc4ccc(S(=O)(=O)O)c5cc(S(=O)(=O)O)cc(S(=O)(=O)O)c45)ccc3C)c2)c1`, the Potency in assay [1] was 3290 nM (active); in [2] it was 7520 nM (active); in assay [5], 675 nM (active); in assay [18] it was 336 nM (active); in assay [9], 8.91 µM (active) and 1.89 µM (active); in [10] it was 2000 nM (active). Moreover, the Potency in assay [20] is 2.51 µM (active) and 5.62 µM (active) and 1.26 µM (active). In addition, the Potency result in assay [3], in assay [6], in assay [19], in assay [8], in assay [14] and in assay [15] was “inactive” throughout. For the same molecule, the Potency entry in [16] was “inactive”. Moreover, the molecule was classed as inactive in [4], in assay [7], in assay [11], in [12] and in assay [13].

Consider `COc1cc2c(c(OC)c1OC)-c1ccc(OC)c(=O)cc1[C@@H](NC(C)=O)CC2`, for which the Potency entry in assay [1], in [2], in assay [6], in assay [9], in [14] and in assay [15] was “inactive” each time. The Potency result in assay [16] is “inactive”. Besides, the molecule was called inactive in assay [17], in assay [4], in assay [7], in [11], in assay [12] and in [13].

`CN(C)c1nc(N(C)C)nc(N(C)C)n1`: the Potency entry in [1], in assay [2], in assay [3], in [5], in [19] and in assay [8] was “inactive” each time. The Potency result in [18], in [9], in assay [10], in assay [14], in assay [15] and in assay [16] was “inactive” in each case. In addition, the result in [4], in [7], in assay [11], in assay [12] and in assay [13] was inactive.

In the case of `C[C@](N)(Cc1ccc(O)c(O)c1)C(=O)O`, the Potency entry in assay [1], in assay [2], in assay [3], in assay [6], in assay [14] and in assay [16] was “inactive” each time. Further, the outcome in assay [4], in [7], in assay [11] and in assay [12] was inactive. Further, the Potency in assay [5] was 9530 nM (active); in [8], 3770 nM (active); in [18], 844 nM (active); in assay [9], 1.89 µM (active); in assay [10], 1890 nM (active).

`O=C(Nc1ccc([N+](=O)[O-])cc1Cl)c1cc(Cl)ccc1O`: the Potency entry in assay [1], in assay [2], in assay [5], in [8], in assay [18] and in [9] was “inactive” in each case. Besides, the Potency entry in assay [10], in [14] and in assay [15] was “inactive” each time. The molecule was called inactive in [17], in [4], in [7], in [11], in [12] and in [13].

In the case of `CN(C)CCCN1c2ccccc2CCc2ccc(Cl)cc21`, the Potency result in assay [1], in assay [2], in assay [8], in [18], in assay [9] and in [10] was “inactive” in each case. Besides, the Potency entry in assay [14] and in assay [15] was “inactive” each time. The call in assay [17], in assay [4], in assay [7], in [11] and in assay [13] was inactive. For the same molecule, the figures for the Potency in assay [6] and in assay [19] were 3290 nM (active) and 1310 nM (active), respectively.

The record behind these values is PubChem BioAssay (NCATS).
